# Results as given in PubChem BioAssay AID504848 (National Center for Advancing Translational Sciences (NCATS), 2011).
# Screen size: about 2,300 compounds; about 1,400 (61%) were called active. About 29% were inconclusive and are not listed. Calls come from the whole dose curve; as a rule, active = well fitted inhibition curve with a large enough effect; inconclusive = small, poorly fitted or top-dose-only effect, or effect the other way; inactive = no such curve, though single readings can be large or run the other way. So high a share suggests a set chosen from earlier hits. The list shows a part of the results.
# Test: Confirmation screen for delayed death inhibitors of the malarial parasite plastid, 96 hour incubation; note: nearly all actives have a fitted effect of over 60% in size
# Details: P. falciparum luciferase growth in erythrocytes; series mostly up to 28.7 µM
# Excerpt: The goal of this screen is to discover new antimalarial compounds that act by inhibiting the development of the apicoplast in the malarial parasite Plasmodium falciparum. The biochemical processes that make this organelle essential for erythrocytic stage parasites are not well understood. However, antibiotics, such as azithromycin and tetracycline, which target the apicoplast translational machinery, have a potent antimalarial effect. […] We have developed a cell-based assay that measures parasite growth based on the expression of an integrated copy of a firefly luciferase reporter. To detect small molecules that cause this "delayed death phenotype, erythrocytes infected with the luciferase-expressing parasites were incubated with compounds for either one or two generations, corresponding to 48 and 96 hours, respectively. Compounds that inhibit parasite growth in the second generation, but not the first, should be enriched in antimalarials that target the apicoplast. Growth inhibition is detected by a decrease in luciferase activity. MLPCN Grant: R21 NS059500 Assay Provider: David Fidock and Eric Ekland, Columbia University Keywords: NIH Roadmap, MLPCN, MLI, MLSMR, qHTS, NCGC, qHTS, malaria, luciferase, viability
# Four microliters of culture medium (RPMI 1640 with 0.5% w/v Albumax (GIBCO), 24 mM sodium bicarbonate and 10 ug/mL gentamycin) were dispensed by a Multi-drop Combi into white solid 1536-well plates (Grenier) and 23 nL compound was added by a pin tool. Four microliters of infected erythrocytes (2% hematocrit, 0.1% parasitemia final concentration) in culture medium were dispensed and the plates incubated for 96 hours at 37 C in 5% CO2. Two microliters of luciferase detection reagent was added and luminescence was detected by a ViewLux (PerkinElmer) reader
# Potency is the fitted concentration of half-maximal effect.
row,SMILES,Potency
1,CCOc1ccc(C2C3=C(Nc4nc(N)[nH]c(=O)c42)c2ccccc2C3=O)cc1 (configuration not stated),10 µM (active)
2,O=C(NCC1CCCO1)c1ccc(Cn2c(=S)[nH]c3ccccc3c2=O)cc1 (configuration not stated),14.1 µM (active)
3,COc1ccc(/C=C2\CCc3ccccc3C2=O)cc1CN1CCOCC1,15.8 µM (active)
4,CCc1ccc(C(=O)NNc2ccc(C)c(Cl)c2)cc1,inactive
5,O=c1c(Cl)cc(Cl)nn1-c1ccccc1,12.6 µM (active)
6,COc1ccc(Cn2c(-c3ccccc3)nc3c(c(=O)c4ccccc4n3C)c2=O)cc1,10 µM (active)
7,CC1CCN(c2ccc3nnc(CCC(=O)N4CCN(c5ccccc5F)CC4)n3n2)CC1,10 µM (active)
8,Cn1c(=O)c2c([nH]c(=O)n2C)n(C)c1=O,inactive
9,CC1=Nc2cc(C(=O)N3CCCC3)ccc2Sc2c(C)ccc(C)c21,3.16 µM (active)
10,CCOc1ccc(/C=C/C(=O)NCCc2ccc(OC)c(OC)c2)cc1,15.8 µM (active)
11,CSc1nc(C)c(C(=O)C[n+]2ccc(C)cc2)cc1C#N,14.1 µM (active)
12,O=S(=O)(c1ccc(Cl)c(NC(=S)N/N=C/c2ccc(O)cc2)c1)N1CCOCC1,5.01 µM (active)
13,Cc1cc(Br)ccc1NC(=O)CNC(=O)Cn1ncc(Cl)c(Cl)c1=O,11.2 µM (active)
14,CC(=O)/C(C#N)=C1\NC(=O)C(Cc2ccc(C)c(C)c2)S1 (configuration not stated),11.2 µM (active)
15,COc1cccc(COC(=O)C2CC(=O)N(Cc3ccco3)C2)c1OC (configuration not stated),inactive
16,CCN(CC)C1=N/C(=C\c2ccc(OC)cc2)C(=O)N1c1ccccc1,12.6 µM (active)
17,O=C(NCc1ccccn1)Nc1cc(Cl)ccc1Cl,6.31 µM (active)
18,CCCCNC(=O)c1ccc(CS(=O)(=O)c2cccc(C(F)(F)F)c2)o1,inactive
19,O=C(Nc1ccccc1N1CCOCC1)c1cccc(S(=O)(=O)N2CCOCC2)c1,11.2 µM (active)
20,Cc1ccccc1C(=O)N1CCN(c2ccc(NC(=O)c3ccc([N+](=O)[O-])o3)cc2)CC1,6.31 µM (active)
21,CCOC(=O)CCC(=O)Nc1ncnc2c1C(c1ccccc1)c1c(ccc3ccccc13)O2 (configuration not stated),7.94 µM (active)
22,Cc1cccc(NC(=O)[C@H](Cc2c[nH]c3ccccc23)NC(=O)[C@@H]2Cc3ccccc3CN2)c1,10 µM (active)
23,O=C(c1[nH]ncc1-c1cccc(Br)c1)C1CO1 (configuration not stated),12.6 µM (active)

row,SMILES,Potency
1,O=C(NC1CCCCC1)C1CCN(c2nnnn2-c2ccccc2)CC1,14.1 µM (active)
2,Nc1nc(C2CC2)c(Sc2sc(N)nc2C2CC2)s1,inactive
3,Cc1cc(F)ccc1S(=O)(=O)Nc1ccccc1C(=O)Nc1ccccc1-c1nc2ccccc2[nH]1,4.47 µM (active)
4,CN(C)S(=O)(=O)c1cccc(NC(=O)CSc2cccc3cccnc23)c1,7.94 µM (active)
5,O=C(c1ccc(Br)o1)N1CCN(c2ccc3nnc(-c4ccccc4)n3n2)CC1,7.94 µM (active)
6,CCOc1ccccc1CNC(=O)CN1C(=O)CSc2ccc(S(=O)(=O)N3CCOCC3)cc21,8.91 µM (active)
7,N=c1c2c3c(sc2ncn1Cc1ccccc1)CCCC3,inactive
8,CC(=O)OC[C@H]1O[C@@H](n2ncc(=O)[nH]c2=O)[C@H](OC(C)=O)[C@@H]1OC(C)=O,inactive
9,O=C(c1cccs1)N1CCCN(c2ncnc3scc(-c4ccccc4)c23)CC1,12.6 µM (active)
10,CN(C)S(=O)(=O)c1ccc(NCC2COc3ccccc3O2)c([N+](=O)[O-])c1 (configuration not stated),12.6 µM (active)
11,CC(=O)NC1=C(Nc2ccc(N(C)C)cc2)C(=O)c2ccccc2C1=O,6.31 µM (active)
12,O=C(c1ccc(Cl)cc1)C(CN1CCCCC1)c1ccccc1 (configuration not stated),12.6 µM (active)
13,CCCc1cc(=O)n2nc(N3CCC(C(=O)N4CCN(c5ccc(OC)cc5)CC4)CC3)sc2n1,10 µM (active)
14,O=C(NC1CC1)C1=C[C@@H](C2CCCCC2)C[C@@H](OCc2ccc(CO)cc2)O1,10 µM (active)
15,COc1cc(NCc2ccc3nc(N)nc(N)c3c2C)cc(OC)c1OC,0.199 µM (active)
16,Cc1oc(-c2ccccc2F)nc1CS(=O)(=O)CC(=O)NCCCN1CCN(C)CC1,inactive
17,COc1ccccc1-c1cc(C(=O)N/N=C/c2sccc2C)c2ccccc2n1,3.55 µM (active)
18,NC1=NC[C@@H](Cc2ccc(O)cc2)N1CCc1cccc(F)c1,3.98 µM (active)
19,Cc1nn2c(Nc3ccccc3)c3c(nc2c1-c1ccccc1)CCC3,14.1 µM (active)
20,O=c1[nH]c(=O)n(Cc2ccco2)c2c1C(C(F)(F)F)(C(F)(F)F)N=C(CCc1ccccc1)N2,6.31 µM (active)
21,CC(=O)/C(C#N)=C1\NC(=O)C(Cc2cc(Cl)ccc2Cl)S1 (configuration not stated),14.1 µM (active)
22,CO[C@@H]1[C@@H](OC2OC(C)C(OC3CC(C)(O)C(OC(=O)CC(C)C)C(C)O3)C(N(C)C)C2O)[C@@H](CC=O)C[C@@H](C)C(=O)/C=C\C2O[C@H]2C[C@@H](C)OC(=O)C[C@H]1OC(C)=O (some centres not stated),1.78 µM (active)
23,CC/C(=N\OC(=O)c1ccc(OC(C)C)cc1)c1ccc(C)cc1,11.2 µM (active)

row,SMILES,Potency
1,N#CCc1nc(C(c2ccccc2)c2ccccc2)no1,7.08 µM (active)
2,O=C(O)CCCN1C(=O)/C(=C\C(Cl)=C\c2ccccc2)SC1=S,5.01 µM (active)
3,Cc1cc(=O)n2nc(N3CCC(C(=O)NCc4ccc(F)cc4)CC3)sc2n1,8.91 µM (active)
4,COc1cnc(-c2ccccn2)nc1Oc1ccc(C(C)(C)C)cc1,2.51 µM (active)
5,O=C1c2cccc3cc([N+](=O)[O-])cc(c23)C(=O)N1CCN1CCCC1,12.6 µM (active)
6,CC(C)c1ccc(C(=O)Nc2nnc(S(=O)(=O)N3CCOCC3)s2)cc1,12.6 µM (active)
7,Cc1sc(N/N=C/c2cccnc2)nc1-c1ccccc1,12.6 µM (active)
8,CN(C(=O)CN1C(=O)CCSc2ccc(S(=O)(=O)N3CCCC3)cc21)c1ccccc1,7.94 µM (active)
9,CCOC(=O)C1(Cc2cccc(Cl)c2)CCCN(C(=O)C(C)(C)C)C1 (configuration not stated),15.8 µM (active)
10,COc1ccc(/C=C/C(=O)c2ccc(NS(=O)(=O)c3ccc(C)cc3)cc2)cc1O,7.08 µM (active)
11,O=C(c1ccc(OC2CCN(Cc3ccccc3OC(F)F)CC2)cc1)N1CCCC1,2.51 µM (active)
12,COCCNC(=O)CCCCCN1C(=O)CCC1=O,inactive
13,O=C(CSc1c2c(nc3ccccc13)CCCC2)NCc1ccco1,inactive
14,C=CCOc1ccc(/C=C\c2nc(O)c([N+](=O)[O-])c(=O)[nH]2)cc1OC,12.6 µM (active)
15,Cc1ccc(C(=O)c2cc([N+](=O)[O-])ccc2N2CCOCC2)c(C)c1,14.1 µM (active)
16,CCc1nnc(NC(=O)CSc2ncnc3c2cnn3-c2ccc(OC)cc2)s1,12.6 µM (active)
17,N#Cc1ncc(-c2ccc3c(c2)OCCOCCOCCOCCOCCO3)nc1C#N,12.6 µM (active)
18,Cc1cc(Sc2nnc(N)s2)c2ccccc2n1,5.62 µM (active)
19,Cc1cc(=O)oc2ccc(OCC(=O)N3CCc4ccccc43)cc12,6.31 µM (active)
20,COC(=O)/C(=C\c1cc(OC)c(OC)c(OC)c1)c1nc2ccccc2[nH]1,11.2 µM (active)
21,CCNc1nc(NCC)n2c(SCC(=O)Nc3ccccc3F)nnc2n1,11.2 µM (active)
22,COc1ccc(C(=O)/C=C/c2ccc(OC)c(O)c2)c(F)c1,11.2 µM (active)
23,C=C1C(=O)O[C@@H]2C[C@@H](C)[C@@H]3C=CC(=O)[C@@]3(C)[C@@H](OC(C)=O)[C@H]12,1.41 µM (active)

row,SMILES,Potency
1,CC(=O)Nc1sc(C)c(C)c1C(=O)OCC(=O)N(CC(C)C)C1CCS(=O)(=O)C1 (configuration not stated),12.6 µM (active)
2,O=C(NC1CCCCC1)C(c1ccncc1)N(Cc1ccccc1)C(=O)c1ccc(-c2ccccc2)[nH]1 (configuration not stated),3.98 µM (active)
3,O=C(Nc1ccc(N2CCN(C(=O)c3ccccc3)CC2)cc1)c1ccc([N+](=O)[O-])o1,3.16 µM (active)
4,COc1cccc2sc(Nc3nnc(-c4ccc(F)cc4)o3)nc12,7.08 µM (active)
5,O=C(/C=C/c1ccccc1Cl)c1ccccc(=O)c1O,6.31 µM (active)
6,COc1ccc(CCn2c(C(C)C)nc3c(c(=O)c4ccccc4n3C)c2=O)cc1,3.16 µM (active)
7,O=C(c1ccccc1)c1nn(-c2ccc(Cl)cc2)c(=O)cc1C(F)(F)F,12.6 µM (active)
8,CC(Sc1nc2cc(Cl)ccc2s1)C(=O)Nc1cccc(S(=O)(=O)N2CCOCC2)c1 (configuration not stated),12.6 µM (active)
9,COc1ccc(OC)c(C2=CC(=O)C[C@H](c3ccc4c(c3)OCO4)C2)c1,12.6 µM (active)
10,O=C(COC(=O)c1c2c(nc3ccccc13)CCN(Cc1ccccc1)C2)Nc1c(F)cccc1F,5.01 µM (active)
11,O=C(CSc1nc2nn(-c3ccccc3)c(=O)c-2c2n1CCCCC2)c1ccc(O)c(O)c1,11.2 µM (active)
12,O=C(c1ccc(CS(=O)c2ccccc2Cl)o1)N1CCCCCC1 (configuration not stated),5.62 µM (active)
13,CCOc1ccc(C2NC(=S)NC3=C2CCc2ccccc23)cc1 (configuration not stated),14.1 µM (active)
14,CC(=O)O[C@H]1C(=O)[C@@]2(C)[C@H]([C@H](OC(=O)c3ccccc3)[C@]3(O)C[C@H](OC(=O)[C@H](O)[C@@H](NC(=O)c4ccccc4)c4ccccc4)C(C)=C1C3(C)C)[C@]1(OC(C)=O)CO[C@@H]1C[C@@H]2O,0.501 µM (active)
15,CCC(=O)N1CCc2cc(S(=O)(=O)N3CCCCCC3)ccc21,12.6 µM (active)
16,Cc1ccccc1NC(=O)CCCn1nc(C)c2c(C)n(-c3ccccc3)nc2c1=O,10 µM (active)
17,O=C(Nc1ccccc1SCC1CSc2nc3ccccc3c(=O)n21)c1ccccc1 (configuration not stated),12.6 µM (active)
18,CC(=O)c1ccc(NC(=S)Nc2ccc3cn[nH]c3c2)cc1,inactive
19,Cc1ccc(S(=O)(=O)Nc2cc(=O)[nH]c(SCc3ccc(Cl)cc3)n2)cc1,11.2 µM (active)
20,COc1ccc(-c2cc(-c3ccccc3)nc(SCC(=O)Nc3nccs3)c2C#N)cc1,2 µM (active)
21,Cc1ccc(C2C3=C(CC(C)(C)CC3=O)N=C3c4ccccc4C(=O)C32)cc1 (configuration not stated),7.08 µM (active)
22,Cc1ccc(S(=O)(=O)Nc2ccc(C(=O)Nc3ccncc3)cc2)cc1,12.6 µM (active)
23,O=C(c1cccc(S(=O)(=O)N2CCc3ccccc32)c1)N1CCN(c2ccccc2)CC1,11.2 µM (active)
